Compounds with a hit are over-represented: about 21% of the library has one in this group of screens.
ClpP mod – qHTS Assay for Activators of ClpP | purified B. subtilis ClpP, FRET peptide cleavage, 20 min | AID 651965, 2013 | Potency, µM (top dose mostly 57.5 µM), for the others: at the top dose activity change, negative = active | hit rate 1.9% among 340,000; active = well fitted falling curve with a large enough effect; inconclusive = small, poorly fitted or top-dose-only effect; inactive = no such curve, though single readings can be large or run the other way; note: potency is the fitted concentration of half-maximal effect; the source files actives as falling curves though it sought activators and does not explain the sign; nearly all actives have a fitted effect of over 65% in size
Target sequence (P80244 whole entry, looked up): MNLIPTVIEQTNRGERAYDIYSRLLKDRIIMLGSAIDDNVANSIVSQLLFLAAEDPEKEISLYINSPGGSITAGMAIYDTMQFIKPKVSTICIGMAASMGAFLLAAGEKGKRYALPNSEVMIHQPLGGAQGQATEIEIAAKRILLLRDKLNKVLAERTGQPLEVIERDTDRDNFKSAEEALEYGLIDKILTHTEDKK
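Purified B. subtilis ClpP, 10 microg/mL final in Tris/HCl pH8 with KCl, BSA, glycerol and Tween-20, cleaved an Abz/nitrotyrosine-quenched decapeptide. Fluorescence (ex 320, em 430) was read at 0 and 20 min at room temperature. Delta was normalized to 5.8 microM ADEP and DMSO/no-enzyme controls.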
DT40 TDP1 no CPT – qHTS for Inhibitors of human tyrosyl-DNA phosphodiesterase 1 (TDP1): qHTS in cells in absence of CPT; DT40 Tdp1-/- hTDP1 cells, no CPT, ATP luminescence, 48 h; Potency, µM (highest dose often 46.2 µM), inactives show at the top dose activity change, negative = growth inhibition, hits mostly inhibitors; hit rate 15% among 420,000; AID 686978, 2013; note: potency is the fitted concentration of half-maximal effect; % is set by controls: 0 for no effect and ±100 for the full control effect; nearly all actives have a fitted effect of over 55% in size
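Luminescent ATP content (CellTiter-Glo) served as the growth readout. Knockout chicken DT40 cells expressing human TDP1 were exposed to compounds without camptothecin for a minimum 48 hr at 37 °C.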
D3 antag – blocks the human D3 dopamine receptor; P35462; D3R cells, DiscoveRx beta-arrestin luminescence, antagonist mode; hits give low values; max response, negative = inhibition, %; hit rate 2.5% among 360,000; AID 652054; in the data active = max response below about -50%; inconclusive = no clear call, values can overlap the other calls; note: % is set by controls: 0 for no effect and ±100 for the full control effect
Target sequence (P35462 whole entry, looked up): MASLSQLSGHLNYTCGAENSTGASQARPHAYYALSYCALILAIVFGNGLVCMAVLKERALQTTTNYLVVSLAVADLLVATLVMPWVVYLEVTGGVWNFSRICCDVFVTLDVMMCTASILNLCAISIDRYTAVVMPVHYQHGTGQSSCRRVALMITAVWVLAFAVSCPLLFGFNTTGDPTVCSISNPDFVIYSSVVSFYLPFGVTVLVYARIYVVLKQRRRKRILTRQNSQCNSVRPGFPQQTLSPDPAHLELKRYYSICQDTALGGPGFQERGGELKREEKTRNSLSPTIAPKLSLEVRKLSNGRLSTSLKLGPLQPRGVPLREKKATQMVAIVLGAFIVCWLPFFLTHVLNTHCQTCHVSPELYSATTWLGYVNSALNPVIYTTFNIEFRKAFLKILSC
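Cells expressing the human receptor were seeded at 1500 cells/well, incubated overnight at 37 degrees C in 5% CO2, then exposed to library compounds with dopamine controls for 90 minutes at 37 degrees C before luminescent detection.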
TDP1 cell CPT – growth inhibition of DT40 Tdp1-/-;hTDP1 cells with camptothecin (screen for TDP1 inhibitors); chicken DT40 Tdp1-/-;hTDP1 cells + 20 nM CPT, ATP luminescence, 48 h; Potency, µM (titrated, usually from 46.2 µM), for the others: at the top dose activity change, negative = growth inhibition, most hits filed as inhibitors; hit rate 12% among 420,000; note: potency is the fitted concentration of half-maximal effect; % is set by controls: 0 for no effect and ±100 for the full control effect; nearly all actives have a fitted effect of over 55% in size
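Chicken DT40 Tdp1-/- cells complemented with human TDP1, 400 cells/well, exposed to compounds plus 20 nM camptothecin for at least 48 h at 37 C; viability read as ATP content by CellTiter-Glo luminescence.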
IL-1B inflam inh – inhibitors of inflammasome signaling (IL-1 beta secretion) | THP-1 LPS/ATP IL-1B secretion, AlphaLISA, 16 h; hits give low values | activity change, % at 57.5 µM | hit rate 4.7% among 360,000 | AID 743279; in the data active = activity change below about -50%; inconclusive = mostly about -30% to -49%; note: % is set by controls: 0 for no effect and ±100 for the full control effect
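THP-1 cells pretreated 1 hr with compounds (up to 57.5 uM final), then stimulated with LPS (250 ng/mL final) plus ATP (1.25 mM final); secreted IL-1B measured by AlphaLISA after 16 hr, decreased signal indicating inhibition.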
DRD3 agonist – agonists of human D3 dopamine receptor. P35462. D3R DiscoveRx beta-arrestin cells, luminescence, 90 min. hit rate 0.58% among 410,000. AID 652048. max activation, %; in the data active = max activation above about 30%; note: 0% is about no effect
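Agonist mode: compounds and dopamine controls were applied to plated cells for 90 min at 37 degrees C after an overnight attachment at 1500 cells/well. Luminescent read-out followed 30 - 60 minutes at room temperature with DiscoveRx detection reagent.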
Starred values were filed as active, the others as inactive; ? = inconclusive; . = no result given; ! = not confirmed by another sample. Unless noted, calls come from the whole dose curve; as a rule, active = well fitted inhibition curve with a large enough effect; inconclusive = small, poorly fitted or top-dose-only effect; inactive = flat fitted curve, though single readings scatter.

SMILES	ClpP mod	DT40 TDP1 no CPT	D3 antag	TDP1 cell CPT	IL-1B inflam inh	DRD3 agonist
O=C(N/N=C/c1ccccc1OC(=O)N1CCOCC1)c1cccs1	.	4.6µM*	1	4.1µM*	126	4
CC(=O)c1c(C)n(Cc2ccccc2)c2ccc(O)cc12	-1%	18µM*	29	16µM*	-29	9
Cc1cc(C)c(Cn2c(C(=O)O)c(C=O)c3ccccc32)c(C)c1	-2%	6%	-3	7%	40	2
COC(=O)C1=C(c2ccc(F)cc2OCc2ccccc2)C[C@@H]2CC[C@H]1N2C(=O)NC1CCCCC1	1%	?	?	?	-21	-23
OC(CN1CCOCC1)c1csc2ccccc12 (stereo unspecified)	1%	2%	7	26%	12	-23
CCc1ccc(CNC(=O)c2ccc3c(c2)N=C(C)c2cc(C)ccc2S3)cc1	2%	5.8µM*	.	12µM*	.	-17
C[C@]12CCC3C(CCC4=C/C(=N/OCC(=O)NC(CCC(=O)O)C(=O)O)CC[C@@]43C)C1CCC2O (stereo partly specified)	.	-4%	1	6%	31	-4
COC(=O)C1=C(c2ccc(F)cc2OCc2ccccc2)C[C@@H]2CC[C@H]1N2C(=O)NC(C)C	0%	21µM*	3	?	-14	-14
CC(=O)OCC1=C(C(=O)O)N2C(=O)C(NC(=O)CCCC(N)C(=O)O)C2SC1 (stereo unspecified)	.	-23%	.	?	.	.
Cc1ccc(NC(=O)c2cn(CCC#N)nc2-c2ccc3c(c2)OCCO3)c([N+](=O)[O-])c1	28µM*	6.5µM*	-29	?	-12	-7
c1ccc(-c2ccc3c(c2)CNCc2cnnn2-3)cc1	-13%	-15%	0	-25%	2	-4
COC(=O)C1=C(c2ccc(OC)c(OC)c2)C[C@@H]2CC[C@H]1N2C(=O)NCCc1ccccc1	1%	?	41	-27%	25	4
CCc1ccc(N2C(=O)NC(=O)/C(=C/c3cccn3CCOc3ccc(C(C)CC)cc3)C2=O)cc1 (stereo unspecified)	1%	15µM*	-11	?	-28	-5
COc1cc2nc(N3CCCN(C)CC3)nc(N(C)C3CCN(C)CC3)c2cc1OC	4%	6.3µM*	.	6.3µM*	.	.
O=c1[nH]c2ccccc2n1C1CCN(C(c2ccnc3ccccc23)c2nnnn2-c2ccc3c(c2)OCCO3)CC1 (stereo unspecified)	-1%	9.2µM*	101	5.2µM*	?	18
c1ccc(CN2CCNCC2)nc1	-4%	10%	-29	-7%	9	-14
COc1ccc(-n2nnnc2C(c2ccccc2)N2CCC3(CC2)C(=O)NCN3c2ccccc2)cc1 (stereo unspecified)	-2%	?	9	?	-59*	-3
O=C(c1ccc(Cl)cc1)C1CCCN(Cc2cccc3ncccc23)C1 (stereo unspecified)	-3%	15µM*	106	18µM*	15	-13
Cc1nc2cnc(N3CCNCC3)nc2n(C)c1=O	.	-19%	.	10%	.	.
CCCCCc1cc(O)c2c(c1)OC(C)(C)c1ccc(C)cc1-2	.	9.4µM*	.	17µM*	.	-16
C[C@]12CCC3C(CC[C@H]4C[C@H](O)CC[C@]34C)C1C[C@H](O)[C@H]2O (stereo partly specified)	.	-21%	9	-16%	18	9
Cc1cc(OCC(=O)OC(C)C)c2c3c(c(=O)oc2c1)CCCC3	35µM*	?	1	-7%	44	1
CC1(C)C(C(=O)N2CCN(C(=O)c3ccccc3)CC2)C1(C)C	.	-10%	5	-19%	6	-3
O=C(CCC(=O)N1CC2C[C@@H](C1)Cn1c2cccc1=O)NCCc1ccccc1F	-2%	-4%	27	5%	4	3
CC1=CC2/C=C(\C)CCC(O)C(O)/C=C/C(=O)C23C(=O)NC(CC(C)C)C3C1C (stereo unspecified)	0%	1.8µM*	-74*	3.7µM*	-106*	-12
SMILES	ClpP mod	DT40 TDP1 no CPT	D3 antag	TDP1 cell CPT	IL-1B inflam inh	DRD3 agonist
Cc1nn(Cc2ccccc2Cl)c(C)c1C(=O)OCC(=O)NC1CCCC(C)C1C (stereo unspecified)	2%	23µM*	?	21µM*	-8	-22
CCOc1cc(CNC(C)C(O)c2ccccc2)cc(Cl)c1OCC (stereo unspecified)	1%	?	12	?	?	1
CC(C)(C)c1ccc(O)c(CN2CCN(c3ccccc3)CC2)c1	1%	?	-71*	?	0	-7
COC(=O)C1=C(c2ccc(OC)c(OC)c2)C[C@@H]2CC[C@H]1N2C(=O)NCc1ccc(F)cc1	3%	-28%	?	-28%	15	11
Cn1c(O)c(C(=Nc2ccccc2)SCc2ccccc2Cl)c(=O)n(C)c1=O	-5%	8.2µM*	5	5.8µM*	?	6
Cc1cc(C=O)c(C)n1C1CC1	.	1%	-17	0%	5	-6
OC1CCC(Nc2ccn3nc(-c4cccc(OCc5ccccc5)c4)cc3n2)CC1 (stereo unspecified)	4%	?	3	?	11	-14
CC(=O)NC(Cc1ccc(N(CCCl)CCCl)cc1)C(=O)NC(CC(C)C)C(=O)O (stereo unspecified)	.	15µM*	-5	?	0	8
Cc1ccc(Cn2cc(C=O)c(-c3ccc(C)cc3)n2)cc1	-3%	?	8	?	-58*	-5
CCc1ccc(NC(=O)CCNC(=O)N2C[C@H]3C[C@@H](C2)c2cccc(=O)n2C3)cc1	-4%	-2%	-17	-15%	2	-9
CCc1ccc2c(c1)Sc1ccccc1CC2N1CCN(C)CC1 (stereo unspecified)	1%	18µM*	-116*	?	-65*	-19
COC(=O)N1CCC2(CCCN(C)C2)CC1	.	-20%	.	27%	.	.
Cc1nc(N)sc1CCN	.	-7%	.	?	.	.
COc1ccc(Sc2cnn(-c3ccccc3)c(=O)c2Cl)cc1	-1%	?	3	?	?	-2
O=Cc1c(C(=O)O)n(Cc2ccc(F)cc2Cl)c2ccccc12	-5%	2%	-26	-3%	39	-14
CCCCNC(=O)CN1C(=O)CN=C(c2ccccc2)c2ccccc21	0%	?	-24	-25%	-9	-14

Assay outcomes: PubChem BioAssay, National Center for Advancing Translational Sciences (NCATS)
